Data on 11 compounds can be found in PubChem BioAssay (NCI).

The structures appear in SMILES notation. About 83,000 compounds went through this panel and 20% of them were active in at least one assay; those are over-represented in the sample as a whole.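 96-well plates, one dose, 48 hours. Percent growth reported; active if below 10.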 Calls of active or inactive are those of the source.

Holding throughout (assay): NCI-60 one-dose screen, 48 h (100 = growth as untreated, 0 = no growth, -100 = all killed)
Assay [1] concerns HCT-15 colon. The conditions noted are these: 10 µM unless noted.
Assay [2] concerns HT29 colon. Conditions: 10 µM unless noted.
Assay [3] deals with SNB-75 CNS. Conditions: 10 µM unless noted.
Assay [4] has as its system SNB-19 CNS. The conditions noted are these: 10 µM unless noted.
The subject of assay [5] is U251 CNS. The conditions noted are these: 10 µM unless noted.
The test system of assay [6] is PC-3 prostate. Conditions: 10 µM unless noted.
In assay [7] the test system is SK-MEL-5 melanoma. Conditions: 10 µM unless noted.
The test system of assay [8] is UACC-62 melanoma. Conditions: 10 µM unless noted.
For assay [9], the system named is LOX IMVI melanoma. The conditions noted are these: 10 µM unless noted.
Assay [10] relates to SK-MEL-28 melanoma. Conditions: 10 µM unless noted.
Assay [11] concerns SK-MEL-2 melanoma. The conditions noted are these: 10 µM unless noted.
Assay [12] relates to EKVX NSCLC. The conditions noted are these: 10 µM unless noted.
Assay [13] has as its system SN12C renal. Conditions: 10 µM unless noted.
Assay [14] concerns UO-31 renal. The conditions noted are these: 10 µM unless noted.
Assay [15] has as its system TK-10 renal. Conditions: 10 µM unless noted.
Assay [16] has as its system ACHN renal. The conditions noted are these: 10 µM unless noted.
Assay [17] has as its system CAKI-1 renal. Conditions: 10 µM unless noted.
The subject of assay [18] is HL-60(TB) leukemia. Conditions: 10 µM unless noted.
In assay [19] the test system is CCRF-CEM leukemia. Conditions: 10 µM unless noted.
Assay [20] has as its system A498 renal. Conditions: 10 µM.

As to `O=C(Nc1ccc(O)cc1)C(Cl)(Cl)Cl`, the growth in assay [1] is 98.7% (inactive); in assay [2], 105% (inactive); in assay [3] it was 98.5% (inactive); in assay [4], 102% (inactive); in [5], 95% (inactive); in [6], 101% (inactive). Also, the growth was 100% (inactive) in assay [7]; 93.8% (inactive) in assay [8]; 106% (inactive) in [9]; 107% (inactive) in [10]; 99.4% (inactive) in assay [11]; 98.6% (inactive) in assay [12]. In addition, the growth in assay [13] was 95.4% (inactive); in assay [14] it was 93.4% (inactive); in [15] it was 106% (inactive); in assay [16] it was 104% (inactive); in assay [17], 89.9% (inactive); in assay [18], 98.5% (inactive). Besides, the growth in assay [19] is 106% (inactive).

Regarding `Cn1cc(C=O)c2nccnc21`, the growth in assay [1] is 114% (inactive); in assay [2] it was 93% (inactive); in [3], 78.5% (inactive); in assay [4], 110% (inactive); in assay [5], 97.1% (inactive); in assay [6], 107% (inactive). The growth in assay [7] is 104% (inactive); in assay [8], 102% (inactive); in [9], 94.5% (inactive); in assay [10], 94% (inactive); in assay [11], 123% (inactive); in assay [12], 96.9% (inactive). Also, the growth in assay [13] is 104% (inactive); in assay [14] it was 106% (inactive); in assay [15], 94.8% (inactive); in [16] it was 109% (inactive); in assay [17], 91.4% (inactive); in [18], 107% (inactive). Moreover, in assay [19], the growth was 102% (inactive).

As for `CC1(C)N=C(N)N=C(N)N1c1ccc(OCCCNC(=O)Nc2ccc(S(=O)(=O)F)cc2)c(Cl)c1`, the growth was 41.5% (inactive) in [1]; 8% (active) in assay [2]; 57.6% (inactive) in assay [3]; 28.6% (inactive) in assay [4]; 24.5% (inactive) in [5]; 12.7% (inactive) in [6]. The growth is 29% (inactive) in assay [7]; 23.7% (inactive) in assay [8]; 16.2% (inactive) in [9]; 54.2% (inactive) in assay [10]; 53.3% (inactive) in assay [11]; 53% (inactive) in [12]. Besides, the growth in assay [13] was 23.8% (inactive); in assay [14] it was 83.6% (inactive); in assay [15] it was 33.3% (inactive); in assay [16], 26.4% (inactive); in assay [17], 92.1% (inactive); in assay [20], 85.3% (inactive). In addition, the growth in [18] is 31.8% (inactive); in [19] it was 24.2% (inactive).

Regarding `Clc1ccc(CSC(Cn2ccnc2)c2ccc(Cl)cc2Cl)cc1` (stereo not drawn), the growth in assay [1] was 29% (inactive); in [2] it was 30.5% (inactive); in [3] it was 57.9% (inactive); in assay [4], 47.3% (inactive); in assay [5] it was 27.8% (inactive); in [6], 15% (inactive). The growth in assay [7] was -9.89% (active); in [8], 29.5% (inactive); in assay [9], 18% (inactive); in assay [10], 62.3% (inactive); in assay [11], 34.1% (inactive); in assay [12] it was 31.7% (inactive). In addition, the growth in assay [13] was 38.5% (inactive); in [14] it was 4.12% (active); in [15], 32.3% (inactive); in [17], 20.8% (inactive); in assay [20], 49.2% (inactive); in assay [18], -11.6% (active). In addition, the growth in assay [19] was 20% (inactive).

`COc1cc(/C=N/C2=C(C#N)C(c3ccco3)c3c(c4cc(C)ccc4oc3=O)O2)cc(OC)c1OC` (stereo not drawn): the growth in [1] is 91.8% (inactive); in [2] it was 109% (inactive); in assay [3], 82.7% (inactive); in [4], 98.2% (inactive); in assay [5], 96.6% (inactive); in assay [6], 89.9% (inactive). In addition, the growth in assay [7] is 93.5% (inactive); in assay [8] it was 55.6% (inactive); in assay [9] it was 88.5% (inactive); in [10], 81.7% (inactive); in assay [11], 94.1% (inactive); in [12], 95.1% (inactive). Besides, the growth in [13] is 99.5% (inactive); in assay [14], 67.9% (inactive); in [16], 90.1% (inactive); in assay [17], 85.8% (inactive); in assay [20], 86.6% (inactive); in [18], 96.1% (inactive). In addition, in assay [19], the growth was 96.5% (inactive).

With `CCCC(=O)O[C@@H]1C[C@H]2C[C@@H](O[C@@H]3O[C@@H](C)[C@@H](O)[C@@H](O)[C@H]3OC)C[C@@H](C[C@@H](C)/C=C/C=C\C[C@@H]3O[C@@H](C[C@@H]3C)[C@@H](O)C[C@H]3C[C@@]1(O)C(=O)O3)O2`, the growth is 54.3% (inactive) in assay [1]; 60% (inactive) in assay [2]; 55.4% (inactive) in assay [3]; 52.4% (inactive) in assay [4]; 35.6% (inactive) in assay [5]; 33% (inactive) in [6]. Also, the growth in [7] is 19.5% (inactive); in [8], 62.5% (inactive); in [9], 62.5% (inactive); in [10], 71.5% (inactive); in [11], 57.8% (inactive); in assay [12], 22.6% (inactive). Besides, the growth in [13] was 58.7% (inactive); in assay [14], 34.2% (inactive); in assay [16], 62% (inactive); in assay [17], 60.9% (inactive); in assay [20], 79.9% (inactive); in assay [18] it was 29.9% (inactive). Further, the growth in [19] was 50.9% (inactive).

`CC(=O)ONc1ccc([N+](=O)[O-])c(C(F)(F)F)c1`: the growth in [1] is 108% (inactive); in assay [2] it was 108% (inactive); in assay [3], 82.9% (inactive); in assay [4], 107% (inactive); in assay [5] it was 104% (inactive); in assay [6] it was 95.4% (inactive). The growth in assay [7] is 109% (inactive); in assay [8], 96.8% (inactive); in assay [9], 98.8% (inactive); in assay [10] it was 110% (inactive); in assay [11], 102% (inactive); in assay [12], 87.6% (inactive). The growth in [13] was 107% (inactive); in assay [14], 77.2% (inactive); in [15] it was 112% (inactive); in [20], 103% (inactive); in assay [19], 97.7% (inactive).

Turning to `CC(=O)O[C@H](C[C@H](C(C)C)N(C)C(=O)[C@@H](NC(=O)[C@H]1CCCCN1C)C(C)C)c1nc(C(=O)N[C@@H](Cc2ccccc2)C[C@H](C)C(=O)O)c(C)s1`, the growth was 16.5% (inactive) in assay [1]; 3.99% (active) in assay [2]; 49.6% (inactive) in assay [3]; 38.5% (inactive) in [4]; 8.94% (active) in assay [5]; 21.3% (inactive) in assay [6]. Further, the growth is -33.1% (active) in [7]; 48.1% (inactive) in assay [8]; 26.6% (inactive) in assay [9]; 62.7% (inactive) in [10]; 61.5% (inactive) in [11]; 40.9% (inactive) in assay [12]. Also, the growth was 34.6% (inactive) in assay [13]; 58.9% (inactive) in [14]; 36.9% (inactive) in assay [15]; -8.24% (active) in [20]; -8.97% (active) in assay [18]; 10.8% (inactive) in assay [19].

Consider `Nc1ccc(-c2nc3cc(F)ccc3[se]2)cc1F`, for which the growth was 52.8% (inactive) in [1]; 61% (inactive) in [2]; 76.6% (inactive) in [3]; 95.3% (inactive) in assay [4]; 87.2% (inactive) in assay [5]; 74.3% (inactive) in assay [6]. Also, the growth in assay [7] is 82.1% (inactive); in assay [8] it was 71.9% (inactive); in assay [9], 88.2% (inactive); in assay [10] it was 115% (inactive); in [11] it was 97.7% (inactive); in assay [12], 49.2% (inactive). Besides, the growth in assay [13] is 83% (inactive); in assay [14], 38.5% (inactive); in [15] it was 43.6% (inactive); in assay [20], 13.5% (inactive); in assay [18], 64.9% (inactive); in [19] it was 44.8% (inactive).

`O=C1NC(=O)C(=Cc2cn(CCCCCCn3c4ccccc4c(=O)c4ccccc43)c3ccccc23)C(=O)N1`: the growth in assay [1] was 75.1% (inactive); in assay [2], 97.2% (inactive); in assay [3] it was 94.5% (inactive); in [4], 86% (inactive); in [5], 90.4% (inactive); in assay [6] it was 84% (inactive). Besides, the growth in assay [7] is 90.5% (inactive); in assay [8], 63.5% (inactive); in [9], 83.8% (inactive); in assay [10], 102% (inactive); in assay [11], 94% (inactive); in [12], 89.8% (inactive). The growth in [13] is 91.1% (inactive); in [14], 63.9% (inactive); in [16], 101% (inactive); in assay [17], 97.6% (inactive); in [20], -49.3% (active); in assay [18] it was 78.7% (inactive). In assay [19], the growth was 80.6% (inactive).

Take `[Au+].[N-]=C=O.c1ccc(CN2[CH-]N(Cc3ccccc3)C(c3ccccc3)=C2c2ccccc2)cc1`: the growth in [1] was 51.9% (inactive); in assay [2], 88.4% (inactive); in assay [3] it was 79.2% (inactive); in assay [4] it was 58.7% (inactive); in assay [5], 47.8% (inactive); in assay [6] it was 84.1% (inactive). The growth is 96.9% (inactive) in [7]; 78% (inactive) in assay [8]; 94.7% (inactive) in assay [9]; 92.8% (inactive) in [10]; 84.5% (inactive) in assay [11]; 86.7% (inactive) in assay [12]. For the same compound, the growth in assay [13] is 74% (inactive); in assay [14], 74.5% (inactive); in assay [15], 104% (inactive); in assay [20], 112% (inactive).
